Measured values: PubChem BioAssay (Tox21)
Unmarked numbers belong to inactive results. Inconclusive results are not listed. Entries that show only a call come without a potency. Active and inactive are the calls of the source. Calls come from the whole dose curve; as a rule, active = well fitted curve in the direction sought with a large enough effect in the repeat runs; inconclusive = weak or mixed curves; inactive = no such curve, though single readings can be large; an effect the other way counts as inactive or inconclusive.

Tests used:
[1] = Caspase-3/7 induction in CHO-K1 cells by small molecules, qHTS cell viability counter screen (AID 1346979); note: nearly all actives have a fitted effect of over 35% in size; note: potency is the fitted concentration of half-maximal effect
Outline: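 Viability readout by fluorescence (CellTiter-Fluor) on wild-type CHO-K1 cells exposed for 16hr at 37C and 5% CO2 to compounds delivered in DMSO; reagent incubated 1hr before reading.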

[2] = Caspase-3/7 induction in CHO-K1 cells by small molecules, qHTS assay (AID 1346980); note: nearly all actives have a fitted effect of over 15% in size
Outline: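 Wild-type CHO-K1 cells exposed to compounds for 17hr at 37 C, 5% CO2. Caspase-3/7 activity then measured by Caspase-Glo 3/7 luminescence after 30min at room temperature.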

[3] = Caspase-3/7 induction in HepG2 cells by small molecules, qHTS cell viability counter screen (AID 1346981); note: nearly all actives have a fitted effect of over 30% in size; note: potency is the fitted concentration of half-maximal effect
Outline: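 HepG2, WT, 2,000 cells/well; 5 hr pre-incubation 37 C/5% CO2; compound pin-transferred from DMSO; 16 hr exposure; CellTiter-Fluor, 1 hr; fluorescence read.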

[4] = target: Nuclear receptor subfamily 1 group I member 2 (Homo sapiens) (UniProt O75469); experiment: Human pregnane X receptor (PXR) small molecule agonists, qHTS assay (AID 1346982); note: nearly all actives have a fitted effect of over 35% in size; note: potency is the fitted concentration of half-maximal effect
Outline: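 Luciferase signal from ONE-Glo (30 min, room temperature) measured activation of hPXR-driven CYP3A4 reporter expression in PXR-Luc HepG2 cells treated with compounds for 24 hr at 37 C.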

[5] = target: Cytochrome P450 2D6 (Homo sapiens) (UniProt P10635); experiment: Cytochrome P450 Family 2 Subfamily D Member 6 (CYP2D6) small molecule antagonists: luciferase reporter qHTS assay (AID 1671196); note: nearly all actives have a fitted effect of over 50% in size; note: potency is the fitted concentration of half-maximal effect
Outline: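 Read-out is luminescence from luciferin formed by CYP2D6 turnover of a proluciferin substrate, recorded as relative luminescence units. Reactions ran 1 h at room temperature after NADPH regeneration solution was added.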

[6] = target: Cytochrome P450 2C19 (Homo sapiens) (UniProt P33261); experiment: Cytochrome P450 Family 2 Subfamily C Member 19 (CYP2C19) small molecule antagonists: luciferase reporter qHTS assay (AID 1671197); note: nearly all actives have a fitted effect of over 65% in size; note: potency is the fitted concentration of half-maximal effect
Outline: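 Luminescent readout of CYP2C19 activity: luciferin product detected 20 min after adding detection reagent. Before that, compound and enzyme-substrate mix preincubated 10 min at room temperature; NADPH-regenerating system started a 1 h, 37C reaction. Ketoconazole as positive control.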

[7] = target: Cytochrome P450 2C9 (Homo sapiens) (UniProt P11712); experiment: Cytochrome P450 Family 2 Subfamily C Member 9 (CYP2C9) small molecule antagonists: luciferase reporter qHTS assay (AID 1671198); note: nearly all actives have a fitted effect of over 50% in size; note: potency is the fitted concentration of half-maximal effect
Outline: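 P450-Glo proluciferin substrate with CYP2C9 enzyme; 10 min RT preincubation, then NADPH regeneration 1 h at 37C; luciferin detection reagent 20 min RT, luminescence in relative luminescence units.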

[8] = target: Cytochrome P450 1A2 (Homo sapiens) (UniProt P05177); experiment: Cytochrome P450 Family 1 Subfamily A Member 2 (CYP1A2) small molecule antagonists: luciferase reporter qHTS assay (AID 1671199); note: nearly all actives have a fitted effect of over 50% in size; note: potency is the fitted concentration of half-maximal effect
Outline: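 P450-Glo CYP1A2, 1536-well qHTS: enzyme/proluciferin substrate + cpd (DMSO), 10 min RT; NADPH regen, 1 h RT; detection reagent, 20 min; luminescence, RLU.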

[9] = target: Voltage-gated inwardly rectifying potassium channel KCNH2 (Homo sapiens) (UniProt Q12809); experiment: Human Ether-a-go-go-Related Gene (hERG) channel small molecule antagonists: fluorescence cell-based qHTS assay (AID 1671200); note: nearly all actives have a fitted effect of over 50% in size; note: potency is the fitted concentration of half-maximal effect
Outline: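 Thallium served as the potassium surrogate; its influx into dye-loaded U2OS cells carrying the channel was measured by fluorescence over 2 min.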

[10] = target: Cytochrome P450 3A4 (Homo sapiens) (UniProt P08684); experiment: Cytochrome P450 Family 3 Subfamily A Member 4 (CYP3A4) small molecule antagonists: luciferase reporter qHTS assay (AID 1671201); note: nearly all actives have a fitted effect of over 50% in size; note: potency is the fitted concentration of half-maximal effect
Outline: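 Relative luminescence units after 20 min with luciferin detection reagent served as read-out. Beforehand, CYP3A4 turned over a proluciferin substrate for 1 h at room temperature with NADPH regeneration, following 10 min compound preincubation.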

Cytochrome P450 1A2 (Homo sapiens), sequence (P05177 whole entry, looked up): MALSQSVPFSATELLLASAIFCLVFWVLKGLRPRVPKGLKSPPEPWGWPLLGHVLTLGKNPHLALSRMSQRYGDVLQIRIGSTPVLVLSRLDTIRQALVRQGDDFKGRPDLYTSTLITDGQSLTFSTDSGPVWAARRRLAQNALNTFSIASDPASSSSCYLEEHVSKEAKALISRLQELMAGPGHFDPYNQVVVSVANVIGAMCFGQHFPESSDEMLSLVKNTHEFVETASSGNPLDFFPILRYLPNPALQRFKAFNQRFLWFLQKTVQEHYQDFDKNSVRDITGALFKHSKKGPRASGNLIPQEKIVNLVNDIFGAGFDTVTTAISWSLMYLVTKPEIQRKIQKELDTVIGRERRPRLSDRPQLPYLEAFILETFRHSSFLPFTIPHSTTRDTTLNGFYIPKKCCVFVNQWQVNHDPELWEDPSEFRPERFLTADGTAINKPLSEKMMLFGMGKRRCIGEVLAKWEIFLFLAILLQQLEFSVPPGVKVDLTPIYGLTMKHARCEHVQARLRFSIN
Cytochrome P450 3A4 (Homo sapiens), sequence (P08684 whole entry, looked up): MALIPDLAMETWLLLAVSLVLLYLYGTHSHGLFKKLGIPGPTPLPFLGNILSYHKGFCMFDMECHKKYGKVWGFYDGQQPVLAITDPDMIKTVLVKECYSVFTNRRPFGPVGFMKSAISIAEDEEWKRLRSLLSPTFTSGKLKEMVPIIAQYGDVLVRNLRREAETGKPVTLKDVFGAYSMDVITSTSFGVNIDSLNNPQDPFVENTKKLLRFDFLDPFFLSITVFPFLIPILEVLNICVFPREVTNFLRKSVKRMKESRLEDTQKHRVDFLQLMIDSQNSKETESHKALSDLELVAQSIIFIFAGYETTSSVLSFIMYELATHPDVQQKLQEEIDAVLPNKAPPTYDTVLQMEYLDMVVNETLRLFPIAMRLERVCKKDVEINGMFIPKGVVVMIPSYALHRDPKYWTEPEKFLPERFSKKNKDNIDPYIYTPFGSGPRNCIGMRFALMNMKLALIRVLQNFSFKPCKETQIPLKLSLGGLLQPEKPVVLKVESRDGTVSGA
Nuclear receptor subfamily 1 group I member 2 (Homo sapiens), sequence (O75469 whole entry, looked up): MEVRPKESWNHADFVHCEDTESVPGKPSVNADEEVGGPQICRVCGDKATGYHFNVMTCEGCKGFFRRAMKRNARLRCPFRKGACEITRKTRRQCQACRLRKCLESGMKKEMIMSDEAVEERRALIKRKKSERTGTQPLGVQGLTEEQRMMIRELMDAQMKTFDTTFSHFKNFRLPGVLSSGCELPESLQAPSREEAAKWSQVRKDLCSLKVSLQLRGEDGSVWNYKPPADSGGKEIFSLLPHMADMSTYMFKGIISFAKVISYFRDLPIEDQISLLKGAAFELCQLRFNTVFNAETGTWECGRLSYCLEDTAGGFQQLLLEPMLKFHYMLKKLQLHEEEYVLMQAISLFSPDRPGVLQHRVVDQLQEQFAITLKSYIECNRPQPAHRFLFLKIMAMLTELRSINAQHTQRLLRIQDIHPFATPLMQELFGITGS
Cytochrome P450 2C9 (Homo sapiens), sequence (P11712 whole entry, looked up): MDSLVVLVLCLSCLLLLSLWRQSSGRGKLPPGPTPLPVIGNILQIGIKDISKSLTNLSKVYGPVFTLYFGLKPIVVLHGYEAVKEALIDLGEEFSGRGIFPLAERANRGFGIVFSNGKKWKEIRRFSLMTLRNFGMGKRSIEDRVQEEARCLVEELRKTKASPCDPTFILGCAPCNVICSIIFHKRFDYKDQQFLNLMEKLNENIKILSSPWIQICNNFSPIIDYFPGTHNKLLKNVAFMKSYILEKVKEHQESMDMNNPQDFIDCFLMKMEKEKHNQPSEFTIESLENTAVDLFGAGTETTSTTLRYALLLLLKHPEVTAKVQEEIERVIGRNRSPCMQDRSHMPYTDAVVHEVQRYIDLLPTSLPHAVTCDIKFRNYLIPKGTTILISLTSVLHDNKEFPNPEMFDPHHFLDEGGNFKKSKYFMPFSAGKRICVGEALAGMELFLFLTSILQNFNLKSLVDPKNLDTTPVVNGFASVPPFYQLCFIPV
Cytochrome P450 2C19 (Homo sapiens), sequence (P33261 whole entry, looked up): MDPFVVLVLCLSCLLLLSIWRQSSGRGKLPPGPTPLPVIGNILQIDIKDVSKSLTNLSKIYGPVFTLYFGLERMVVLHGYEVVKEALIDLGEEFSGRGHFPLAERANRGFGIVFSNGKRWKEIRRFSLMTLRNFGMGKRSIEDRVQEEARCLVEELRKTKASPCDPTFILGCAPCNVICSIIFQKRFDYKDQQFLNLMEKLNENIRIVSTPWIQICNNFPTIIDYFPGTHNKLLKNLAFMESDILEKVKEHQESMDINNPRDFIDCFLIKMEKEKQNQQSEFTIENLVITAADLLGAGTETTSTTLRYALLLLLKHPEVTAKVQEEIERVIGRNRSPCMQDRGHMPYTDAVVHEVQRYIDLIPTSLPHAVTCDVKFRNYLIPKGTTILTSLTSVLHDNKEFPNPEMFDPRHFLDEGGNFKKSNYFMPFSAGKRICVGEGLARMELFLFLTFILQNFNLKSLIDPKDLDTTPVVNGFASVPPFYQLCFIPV
Cytochrome P450 2D6 (Homo sapiens), sequence (P10635 whole entry, looked up): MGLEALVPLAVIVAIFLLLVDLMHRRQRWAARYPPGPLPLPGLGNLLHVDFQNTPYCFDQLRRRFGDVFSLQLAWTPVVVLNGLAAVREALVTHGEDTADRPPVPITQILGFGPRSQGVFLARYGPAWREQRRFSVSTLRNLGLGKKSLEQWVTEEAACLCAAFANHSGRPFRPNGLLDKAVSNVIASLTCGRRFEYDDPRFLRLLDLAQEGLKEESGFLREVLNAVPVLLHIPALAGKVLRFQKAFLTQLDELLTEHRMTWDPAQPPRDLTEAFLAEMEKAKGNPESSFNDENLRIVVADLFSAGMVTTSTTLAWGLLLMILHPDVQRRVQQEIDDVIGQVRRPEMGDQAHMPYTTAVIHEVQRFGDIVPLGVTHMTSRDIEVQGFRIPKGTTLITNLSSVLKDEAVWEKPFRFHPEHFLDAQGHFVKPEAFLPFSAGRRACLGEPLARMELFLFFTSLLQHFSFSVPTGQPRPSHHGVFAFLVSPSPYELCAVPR
Voltage-gated inwardly rectifying potassium channel KCNH2 (Homo sapiens), sequence (Q12809 whole entry, looked up): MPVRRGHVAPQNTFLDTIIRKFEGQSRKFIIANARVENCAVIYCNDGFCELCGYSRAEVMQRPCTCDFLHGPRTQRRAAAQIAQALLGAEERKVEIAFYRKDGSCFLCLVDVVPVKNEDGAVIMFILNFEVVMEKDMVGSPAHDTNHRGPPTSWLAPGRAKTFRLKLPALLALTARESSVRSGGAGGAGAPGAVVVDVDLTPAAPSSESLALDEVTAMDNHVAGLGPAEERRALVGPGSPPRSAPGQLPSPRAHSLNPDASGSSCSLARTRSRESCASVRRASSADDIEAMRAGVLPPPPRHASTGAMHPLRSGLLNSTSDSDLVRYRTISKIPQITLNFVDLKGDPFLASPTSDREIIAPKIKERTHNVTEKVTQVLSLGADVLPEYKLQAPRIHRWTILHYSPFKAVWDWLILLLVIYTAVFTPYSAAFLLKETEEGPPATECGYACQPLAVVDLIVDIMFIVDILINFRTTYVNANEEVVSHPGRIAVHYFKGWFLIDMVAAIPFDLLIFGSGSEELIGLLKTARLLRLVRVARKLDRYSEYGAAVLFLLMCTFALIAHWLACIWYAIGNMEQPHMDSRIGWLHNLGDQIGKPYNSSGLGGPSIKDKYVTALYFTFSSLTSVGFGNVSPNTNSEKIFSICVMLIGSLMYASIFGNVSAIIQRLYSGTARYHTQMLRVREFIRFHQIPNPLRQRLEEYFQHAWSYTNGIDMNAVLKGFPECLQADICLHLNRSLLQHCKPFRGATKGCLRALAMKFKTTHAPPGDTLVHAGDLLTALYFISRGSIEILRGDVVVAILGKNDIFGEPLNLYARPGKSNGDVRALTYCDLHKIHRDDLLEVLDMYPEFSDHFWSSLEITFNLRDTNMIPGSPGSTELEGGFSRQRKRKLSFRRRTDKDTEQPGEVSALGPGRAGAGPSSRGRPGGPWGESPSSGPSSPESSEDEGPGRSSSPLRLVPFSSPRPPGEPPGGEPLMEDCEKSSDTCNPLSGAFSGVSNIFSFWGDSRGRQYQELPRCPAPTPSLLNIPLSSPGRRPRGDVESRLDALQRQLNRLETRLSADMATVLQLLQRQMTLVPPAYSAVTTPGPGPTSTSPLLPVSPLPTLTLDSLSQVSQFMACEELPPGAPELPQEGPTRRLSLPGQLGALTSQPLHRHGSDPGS

SMILES | Potency [1] | Potency [2] | Potency [3] | Potency [4] | Potency [5] | Potency [6] | Potency [7] | Potency [8] | Potency [9] | Potency [10]
CCc1ccc(C)nc1 | inactive | inactive | inactive | inactive | inactive | inactive | inactive | inactive | inactive | inactive
CCCCCCCC/C=C\CCCCCCCC(=O)N(C)CC(=O)O | 68.6 µM (active) | inactive | inactive | inactive | inactive | inactive | 44.8 µM (active) | inactive | inactive | inactive
CCC(C)C(=O)OC (stereo not given) | inactive | inactive | inactive | inactive | inactive | inactive | inactive | inactive | inactive | inactive
CCN(CC)c1ccc(N)cc1 | 22.3 µM (active) | inactive | 25 µM (active) | inactive | 13 µM (active) | 9.18 µM (active) | 23.1 µM (active) | 41 µM (active) | 25.2 µM (active) | 11.6 µM (active)
OCCCCl | inactive | inactive | inactive | inactive | inactive | inactive | inactive | inactive | inactive | inactive
CCCCCCCC(C)=O | inactive | inactive | inactive | inactive | inactive | inactive | inactive | 35.6 µM (active) | inactive | inactive
COC(=O)NCCC[Si](OC)(OC)OC | inactive | inactive | inactive | inactive | inactive | inactive | inactive | inactive | inactive | 28.3 µM (active)
Cc1c(C(=O)O)cccc1[N+](=O)[O-] | inactive | inactive | inactive | inactive | inactive | inactive | inactive | inactive | inactive | inactive
CC(C)C(=O)OCc1ccccc1 | inactive | inactive | inactive | inactive | inactive | inactive | inactive | inactive | inactive | inactive
COc1ccccc1C=O | inactive | inactive | inactive | inactive | inactive | inactive | inactive | inactive | inactive | inactive
CCCC(C)CCC(C)=O (stereo not given) | inactive | inactive | inactive | inactive | inactive | inactive | inactive | inactive | inactive | inactive
O=C1OC(=O)c2cccc3cccc1c23 | inactive | inactive | inactive | 19.5 µM (active) | inactive | inactive | inactive | 35.9 µM (active) | inactive | inactive
CC1CCCCC1 | inactive | inactive | inactive | inactive | inactive | inactive | inactive | 63.3 µM (active) | inactive | inactive
NCCCCCCNCCCCCCN | inactive | inactive | inactive | inactive | 4.94 µM (active) | inactive | inactive | inactive | inactive | 3.5 µM (active)
CS(C)(=O)=O | inactive | inactive | inactive | inactive | inactive | inactive | inactive | inactive | inactive | inactive
Clc1cc(Cl)c(-c2c(Cl)c(Cl)cc(Cl)c2Cl)cc1Cl | inactive | inactive | inactive | inactive | inactive | inactive | inactive | inactive | inactive | inactive
C(=C/c1ccccc1)/c1ccccc1 | inactive | inactive | inactive | inactive | inactive | inactive | inactive | inactive | inactive | inactive
O=C1OC(=O)c2ccc3c4c(ccc1c24)C(=O)OC3=O | inactive | inactive | inactive | inactive | inactive | inactive | inactive | inactive | inactive | inactive
Cc1cccc(C)n1 | inactive | inactive | inactive | inactive | inactive | inactive | inactive | 39.9 µM (active) | inactive | inactive
CSc1c(Cl)c(Cl)c(Cl)c(Cl)c1Cl | inactive | inactive | inactive | 68.2 µM (active) | inactive | inactive | inactive | 14.1 µM (active) | inactive | inactive
